Activity calls are given as the source filed them.

Composite z-score and z-score data for 13 compounds are collected here from PubChem BioAssay.

The nature of assay [1]: compounds binding Alexa647 anti-His antibody – biochemical, small-molecule microarray, 635 nm fluorescence, artefact control for SMM control protein annotation, primary screen (AID 1128).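 Also: score merges feature fluorescence with signal-to-noise for each printed compound spot.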 The following applies: higher = more signal.
In assay [2] the test system is Human papillomavirus type 1a E7 protein (residues 1-88). The assay can be described thus: HPV1a E7 small-molecule binders, primary screen, biochemical, small-molecule microarray, residues 1-88, 635 nm (AID 1129). The following applies: small-molecule microarray binding, fluorescence 635 nm; higher = more signal.
For assay [3], the target named is Focal adhesion kinase 1 (Homo sapiens) (UniProt Q05397). Kind of assay: PTK2 protein binding on printed compound slides – biochemical, small-molecule microarray, 635/667 nm fluorescence, BSA, DTT, primary screen (AID 1130).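 Also: composite of spot emission at 667 nm and signal to noise over triplicate slides.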 The following applies: 635 nm fluorescence, higher = more signal.
Focal adhesion kinase 1 (Homo sapiens), sequence (Q05397 whole entry, looked up): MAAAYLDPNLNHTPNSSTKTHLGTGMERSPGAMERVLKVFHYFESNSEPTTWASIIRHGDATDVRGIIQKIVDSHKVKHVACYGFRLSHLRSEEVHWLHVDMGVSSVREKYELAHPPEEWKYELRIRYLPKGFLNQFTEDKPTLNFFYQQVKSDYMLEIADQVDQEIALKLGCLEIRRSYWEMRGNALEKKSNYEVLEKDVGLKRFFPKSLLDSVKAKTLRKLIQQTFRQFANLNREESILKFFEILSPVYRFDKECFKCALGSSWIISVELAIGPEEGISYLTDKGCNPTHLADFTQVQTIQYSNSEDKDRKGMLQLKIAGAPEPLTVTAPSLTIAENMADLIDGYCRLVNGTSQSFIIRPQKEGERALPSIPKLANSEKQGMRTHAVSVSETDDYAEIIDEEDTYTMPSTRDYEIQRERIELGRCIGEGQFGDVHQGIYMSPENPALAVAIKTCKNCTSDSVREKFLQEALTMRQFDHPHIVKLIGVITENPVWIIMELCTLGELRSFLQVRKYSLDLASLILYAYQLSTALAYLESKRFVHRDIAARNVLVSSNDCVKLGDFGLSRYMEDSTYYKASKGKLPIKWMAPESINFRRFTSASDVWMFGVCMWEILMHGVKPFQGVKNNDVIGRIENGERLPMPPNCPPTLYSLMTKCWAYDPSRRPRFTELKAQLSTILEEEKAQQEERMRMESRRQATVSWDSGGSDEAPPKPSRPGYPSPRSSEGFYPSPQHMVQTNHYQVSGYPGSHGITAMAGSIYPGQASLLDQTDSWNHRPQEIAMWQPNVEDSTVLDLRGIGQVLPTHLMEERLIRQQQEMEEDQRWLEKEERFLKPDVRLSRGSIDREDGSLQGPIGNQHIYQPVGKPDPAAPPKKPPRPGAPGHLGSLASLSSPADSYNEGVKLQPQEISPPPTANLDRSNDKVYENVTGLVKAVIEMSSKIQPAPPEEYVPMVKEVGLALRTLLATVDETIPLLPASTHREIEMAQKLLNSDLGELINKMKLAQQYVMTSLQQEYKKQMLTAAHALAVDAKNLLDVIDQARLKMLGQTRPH
Assay [4] deals with Fibrinogen (Alexa647-labelled). Kind of assay: Alexa647-fibrinogen binding to printed small molecules – biochemical, small-molecule microarray, 635/667 nm fluorescence, artefact control for SMM control-protein annotation, profiling panel (AID 1131).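 Also: z-score merges 667 nm fluorescence with per-spot signal-to-noise over triplicate slides.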 The following applies: fibrinogen-A647 binding fluorescence, higher = more signal.
Assay [5] concerns the target Follistatin (Homo sapiens) (UniProt P19883). The assay can be described thus: FST protein binding to printed compounds – biochemical, small-molecule microarray, 635/667 nm fluorescence, primary screen (AID 1132). The following applies: 635 nm fluorescence, higher = more signal.
In assay [6] the target is Fibroblast growth factor 2 (Homo sapiens) (UniProt P09038). The assay can be described thus: basic fibroblast growth factor binding to printed compounds – biochemical, small-molecule microarray, 635/667 nm fluorescence, primary screen (AID 1133). The conditions noted are these: FGF2, fluorescence 635/667, higher = more signal.
Fibroblast growth factor 2 (Homo sapiens), sequence (P09038 whole entry, looked up): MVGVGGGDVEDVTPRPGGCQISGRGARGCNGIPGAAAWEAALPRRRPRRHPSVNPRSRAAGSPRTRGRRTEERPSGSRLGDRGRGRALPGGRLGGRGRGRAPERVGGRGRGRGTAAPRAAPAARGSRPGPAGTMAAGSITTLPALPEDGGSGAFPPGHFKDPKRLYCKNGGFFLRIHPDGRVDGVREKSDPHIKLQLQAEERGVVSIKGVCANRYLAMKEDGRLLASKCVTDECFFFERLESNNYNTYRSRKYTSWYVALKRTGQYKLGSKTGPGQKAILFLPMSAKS
Assay [7] in a line: JC-1 mitochondrial potential readout, lung cancer cells – cell-based, A549, JC-1 fluorescence, basal, 24 h, 100 nL, profiling panel (AID 1138).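 Also: A549 lung adenocarcinoma cells under basal conditions with no added stimulus; test concentration not given here.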 The following applies: higher = more signal.
For assay [8], the system named is Lefty1. The assay can be described thus: Lefty1 protein binding to printed compounds – biochemical, small-molecule microarray, 635/667 nm fluorescence, primary screen (AID 1139). The following applies: fluorescence 635/667, higher = more signal.
Assay [9] deals with wheat germ agglutinin (Triticum aestivum), Alexa647-labelled. The assay can be described thus: Alexa647-WGA lectin binding to printed small molecules – biochemical, small-molecule microarray, 635/667 nm fluorescence, artefact control for SMM control-protein annotation, profiling panel (AID 1140).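 Also: score merges 667 nm feature emission with signal to noise over triplicate slides.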 The following applies: WGA-A647 binding, 635 nm fluorescence, higher = more signal.

Assay [10] concerns the target Luciferin 4-monooxygenase (Photinus pyralis) (UniProt P08659). Kind of assay: inhibition of purified Photinus pyralis luciferase – biochemical, luminescence, purified enzyme, 2006 set, primary screen (AID 1141).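 Also: cell-free assay with purified firefly luciferase at 100 ng per well in PBS; test concentration not given here.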 The conditions noted are these: purified firefly luciferase, SteadyGlo luminescence, 30 min; higher = more signal, called active from +8 up or from −8 down.

Follistatin (Homo sapiens), sequence (P19883 whole entry, looked up): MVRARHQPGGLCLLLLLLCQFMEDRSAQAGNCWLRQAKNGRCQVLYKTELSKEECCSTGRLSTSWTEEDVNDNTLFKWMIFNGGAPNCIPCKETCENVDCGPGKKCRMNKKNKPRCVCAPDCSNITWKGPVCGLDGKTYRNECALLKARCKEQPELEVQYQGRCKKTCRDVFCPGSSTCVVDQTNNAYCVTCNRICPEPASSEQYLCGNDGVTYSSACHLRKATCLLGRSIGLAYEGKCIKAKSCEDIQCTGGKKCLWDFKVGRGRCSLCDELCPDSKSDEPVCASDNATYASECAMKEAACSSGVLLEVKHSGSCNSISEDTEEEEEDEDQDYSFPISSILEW
Luciferin 4-monooxygenase (Photinus pyralis), sequence (P08659 whole entry, looked up): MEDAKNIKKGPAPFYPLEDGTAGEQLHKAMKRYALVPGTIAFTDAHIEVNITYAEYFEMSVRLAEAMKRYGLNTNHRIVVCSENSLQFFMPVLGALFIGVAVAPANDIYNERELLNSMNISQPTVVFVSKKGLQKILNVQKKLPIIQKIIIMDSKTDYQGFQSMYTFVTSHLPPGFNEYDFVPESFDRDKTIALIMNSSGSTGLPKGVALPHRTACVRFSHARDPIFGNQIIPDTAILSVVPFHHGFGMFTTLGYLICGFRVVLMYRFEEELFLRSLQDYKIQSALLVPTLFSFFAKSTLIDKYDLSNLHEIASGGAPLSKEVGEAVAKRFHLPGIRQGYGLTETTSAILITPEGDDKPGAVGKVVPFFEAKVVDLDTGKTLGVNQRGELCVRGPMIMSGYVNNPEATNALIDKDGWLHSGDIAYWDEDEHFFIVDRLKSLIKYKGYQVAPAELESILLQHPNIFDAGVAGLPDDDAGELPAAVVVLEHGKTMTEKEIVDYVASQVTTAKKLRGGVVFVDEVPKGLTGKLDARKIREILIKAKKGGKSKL

For the compound `O=C1[C@H]2C=C(Br)[C@H](C[C@@H]2OCCCCO)[C@@]12CO2`, the composite z-score in [1] is -0.0684; in assay [2], -0.123; in assay [3], -0.14; in assay [4], -0.0973; in assay [5], 0.324; in assay [6] it was 0.108. Further, the values for the composite z-score in [8] and in assay [9] were 0.17 and 0.0889, respectively. Moreover, the z-score in assay [7] was 0.137; in assay [10], 0.469 (inactive).
Turning to `C=CCNC(=O)[C@H]1[C@@H]2C(=O)O[C@@H](c3ccccc3)[C@@H](c3ccccc3)N2[C@@H](c2ccc(OCCO)cc2)[C@]12C(=O)N(C(=O)OCCOC)c1ccccc12`, the composite z-score in [1] is 2.75; in [2], 1.25; in assay [3], 0.389; in [4] it was 0.962; in assay [5], 1.33; in assay [6], 1.53. The composite z-score in assay [8] was 0.807; in assay [9], 0.789. Further, the z-score is -0.134 in assay [7] and 0.122 (inactive) in assay [10].
Consider `C=CCOC(=O)[C@H]1[C@@H]2C(=O)O[C@@H](c3ccccc3)[C@@H](c3ccccc3)N2[C@@H](c2ccc(OCCOC(=O)[C@H]3C[C@H]4C(=O)N[C@@H](CC(C)C)C(=O)N4[C@H]3c3ccc(O)cc3)cc2)[C@]12C(=O)Nc1ccc(I)cc12`, for which the composite z-score in [1] came to 0.756; in assay [2] it was 0.937; in assay [3], 0.798; in [4], 0.839; in [5], 1.19; in assay [6], 1.55. The composite z-score in [8] worked out at 1.54; in [9] it was 0.739. Moreover, the z-score in assay [7] is -1.29; in assay [10], -2.02 (inactive).
Turning to `CC1CC/C=C\[C@H]2OC34C=CCN(c5ccc(Cl)cc5)C(=O)[C@H]3N(CCO)C(=O)[C@]4(C)C2C(=O)O1` (stereo not given in full), the composite z-score is 3.56 in assay [1]; -0.0955 in assay [2]; 1.67 in [3]; -1.84 in assay [4]; -0.338 in assay [5]; -0.492 in assay [6]. Further, the composite z-score in assay [8] was -0.49; in assay [9] it was 0.811. Further, the z-score is -0.259 in assay [7] and 0.259 (inactive) in [10].
As to `C=CCNC(=O)[C@H]1[C@@H]2C(=O)O[C@@H](c3ccccc3)[C@@H](c3ccccc3)N2[C@@H](c2ccccc2OCCO)[C@]12C(=O)Nc1ccc(C#CC3=CCCCC3)cc12`, the composite z-score in assay [1] was determined as 0.971; in [2], 1.17; in [3] it was 0.26; in [4], 0.783; in [5], 1.16; in [6], 1.21. Also, the composite z-score is 0.681 in assay [8] and 0.394 in assay [9]. In addition, the figures for the z-score in [7] and in assay [10] were -0.856 and -1.19 (inactive), respectively.
Turning to `CCOC(=O)C[C@H]1[C@H](OC(=O)Cc2ccc3c(c2)OCO3)[C@@H](NC(=O)c2ccc(-c3ccccc3)cc2)c2cc(OCCCO)ccc2N1C(=O)c1ccc2ccccc2n1`, the composite z-score in assay [1] is 0.0542; in assay [2] it was 0.242; in [3], 0.179; in [4], 0.368; in assay [5] it was 0.46; in [6] it was -0.0919. The values for the composite z-score in assay [8] and in assay [9] were 0.278 and 0.132, respectively. The z-score is -0.728 in assay [7] and 0.74 (inactive) in [10].
In the case of `COc1cc(OC)c(C(O)C2C=CC3C(=O)NC(=O)C3N2Nc2ccc(Cl)cc2Cl)cc1Br` (stereo not given), the composite z-score was 1.29 in assay [1]; 1.22 in assay [2]; 0.859 in assay [3]; 0.786 in assay [4]; 0.677 in assay [5]; 0.518 in assay [6]. In addition, the composite z-score in [8] stood at 0.0498; in assay [9], 1.07. Moreover, the z-score was -0.824 in assay [7] and 0.719 (inactive) in [10].
Consider `CCOc1cc(C(O)C2C=CC3C(=O)N(c4ccccc4)C(=O)C3N2Nc2ccccc2)ccc1O` (stereo not given), for which the composite z-score in [1] is 1.3; in assay [2], 1.19; in assay [3], 1.54; in assay [4] it was 0.896; in [5], 0.608; in assay [6], -0.106. Moreover, the composite z-score is -0.231 in assay [8] and 0.471 in assay [9]. In addition, the figures for the z-score in assay [7] and in [10] were -0.0767 and -1.15 (inactive), respectively.
With `CC(C)N1C(=O)c2ccccc2[C@](C)(C(=O)NCc2ccccc2)[C@@H]1c1ccc(CO)cc1`, the composite z-score in assay [1] is 3.09; in [2] it was 0.29; in assay [3] it was 0.239; in assay [4], -1.77; in assay [5], -0.24; in assay [6] it was -0.131. Besides, the composite z-score in assay [8] is -0.554; in assay [9] it was -0.444. The z-score is -0.39 in assay [7] and -1.06 (inactive) in assay [10].
Consider `CCCC#C[Si](O[C@H](CC)c1cn([C@H](CO)Cc2ccccc2)nn1)(C(C)C)C(C)C`, for which the composite z-score in assay [1] is 0.236; in assay [2], 0.842; in [3], 0.249; in assay [4], 0.892; in assay [5] it was 0.963; in [6], 0.344. In addition, the composite z-score in [8] came out at 0.41; in assay [9], 0.0686. Besides, the z-score in [7] was 0.175; in assay [10], -0.453 (inactive).
For the compound `COCC(=C=CC[C@H](O)c1ccccc1OCCO)C[C@H](O)c1cc(Cl)cc(Cl)c1O`, the composite z-score is -0.058 in [1]; 0.914 in assay [2]; 0.469 in assay [3]; 0.974 in [4]; 0.888 in assay [5]; 1.59 in assay [6]. Also, the composite z-score in assay [8] was 0.685; in assay [9], 0.351. Further, the results for the z-score in assay [7] and in assay [10] were -0.54 and -1.28 (inactive), respectively.
For `O=C1c2ccccc2[C@](Cc2ccccc2I)(C(=O)NC2CC2)[C@H](c2ccc(CO)cc2)N1C1CCCCC1`, the composite z-score was 2.63 in assay [1]; 1.24 in [2]; 0.548 in [3]; 0.806 in assay [4]; 1.27 in assay [5]; 1.09 in assay [6]. The values for the composite z-score in assay [8] and in [9] were 0.593 and 0.993, respectively. The z-score was 2.01 in assay [7] and -0.912 (inactive) in assay [10].
On to `COCCOC(=O)N1C(=O)[C@@]2(c3cc(C#CC4=CCCCC4)ccc31)[C@H](c1ccc(O)cc1)N1[C@H](c3ccccc3)[C@H](c3ccccc3)OC(=O)[C@H]1[C@@H]2C(N)=O`, for which the composite z-score in [1] stood at 0.711; in assay [2] it was 1.08; in assay [3], 0.334; in assay [4], 0.644; in assay [5], 1.32; in assay [6], 1.57. For the same compound, the composite z-score is 1.23 in assay [8] and 0.766 in [9]. The z-score in [7] was -0.858; in assay [10] it was -1.37 (inactive).
